# Assay outcomes as filed in PubChem BioAssay.
# Hits are enriched below; roughly 2.4% of the tested compounds scored in any of these assays.
# D2 PAM-1: positively modulates the human D2 dopamine receptor allosterically | 340,000 compounds, 0.34% hits | HEK293 T-REx D2, calcium flux, EC20 dopamine potentiation | P14416 | potentiation, % at 10 µM;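 active = potentiation over 3 SD above the plate norm, cut at about 30% in these data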; note: 0% is about no effect
# Target sequence (P14416 whole entry, looked up): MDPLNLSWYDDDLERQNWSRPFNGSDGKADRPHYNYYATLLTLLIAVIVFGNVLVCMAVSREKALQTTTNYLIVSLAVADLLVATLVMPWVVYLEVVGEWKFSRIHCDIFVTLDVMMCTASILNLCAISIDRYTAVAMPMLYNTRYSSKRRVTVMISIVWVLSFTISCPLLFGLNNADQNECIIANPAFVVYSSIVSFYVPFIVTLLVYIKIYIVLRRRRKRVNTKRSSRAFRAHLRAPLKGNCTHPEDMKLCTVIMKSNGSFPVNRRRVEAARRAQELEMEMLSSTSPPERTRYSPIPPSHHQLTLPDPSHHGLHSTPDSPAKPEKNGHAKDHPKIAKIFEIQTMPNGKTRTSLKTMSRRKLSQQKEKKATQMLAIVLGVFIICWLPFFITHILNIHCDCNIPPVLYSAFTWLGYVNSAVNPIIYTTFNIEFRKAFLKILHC
#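 Potentiation of an EC20 dopamine calcium response is measured in a force-coupled, tetracycline-inducible Hek293 Trex D2 line. Compound-only kinetic reads over 180 s flag agonists before dopamine addition.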
# D2 ag-1: activates the human D2 dopamine receptor; P14416; activation, % (no concentration beside the values); AID 624465; 360,000 compounds, 0.084% hits; DiscoveRx PathHunter D2 beta-arrestin, luminescence, 90 min; 100% = 57 uM dopamine signal; in the data active = activation above about 40%
#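 Agonist mode: compounds alone added to overnight-plated D2 PathHunter cells for 90 min at 37 C, with 57 uM final dopamine (EC100) defining full response. Beta-arrestin recruitment detected by chemiluminescent reagent, read after 1 h at ambient temperature.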
# D2 ag-2: agonists of human D2 dopamine receptor | 340,000 compounds, 0.53% hits | activation, % at 2 µM | P14416 | HEK293 T-REx D2 cells, calcium flux agonist mode;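 active = activation over 3 SD above normal in the single-dose calcium agonist read, cut at about 30% in these data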; note: 0% is about no effect
#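 HEK293 Trex D2 cells, tetracycline-induced, o/n 30 C 5% CO2; no-wash Ca dye, RT 30–90 min; 10-cycle baseline, 23 nl cpd added, kinetic Ca read 180 s; agonist hits = positive Ca response.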
# D2 PAM-2: potentiates the human D2 dopamine receptor allosterically. P14416. DiscoveRx D2 beta-arrestin cells, luminescence, 90 min; 100% = 57 uM dopamine signal. potentiation, % (concentration not given with the values). 360,000 compounds, 0.23% hits. AID 624464; in the data active = potentiation above about 50%
#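 PathHunter beta-arrestin assay in DiscoveRx D2 cells. Compounds were added with an EC20 of dopamine (50 nM final) for 90 min at 37 deg C. Luminescence was read 1 h after detection reagent, with 57 uM dopamine as the EC100 control.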
# D2 antagonist: D2 dopamine receptor (human) antagonism. P14416. HEK293 TREx D2 cells, calcium flux, dopamine EC80. inhibition, % at 10 µM. 340,000 compounds, 2% hits. AID 485344; in the data active = inhibition above about 30%; inactive = below that, where a call was filed; note: 0% is about no effect
#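 Cells plated overnight at 30 C with tetracycline; no-wash calcium dye, 30–90 min RT; 10 s baseline; compound pinned; 180 s read; EC80 dopamine added; another 180 s read.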
# Active calls of the source: *; ? = inconclusive; / = no result given.
SMILES,D2 PAM-1,D2 ag-1,D2 ag-2,D2 PAM-2,D2 antagonist
CC1CCC(=NNC(=O)Cc2cccn2C)CC1 (stereo unspecified),-3,4,2,4,2
CC(=O)OC1CC2(C)/C(=N\O)CCC2C2CCc3cc(O)ccc3C12 (stereo unspecified),/,41*,/,5,/
CSc1cccc(NC(=O)CN2C(=O)COc3ccc(S(=O)(=O)N4CCC(C)CC4)cc32)c1,1,/,0,/,/
CC(c1ccccc1)n1cc(C(=O)NCC2CCCO2)nn1 (stereo unspecified),-12,-4,0,-4,40*
Cc1cccc(Nc2nc(N)nc(CN3CCN(c4ccccc4F)CC3)n2)c1,/,5,/,3,/
Cc1ccc(S(=O)(=O)c2nnn3c2nc(NCCCN2CCCC2=O)c2ccccc23)cc1C,-23,-3,0,-22,4
Cc1nn(-c2ccccc2)c2c1N(CC(=O)N1CCN(c3ccc(F)cc3)CC1)C(=O)CS2,9,/,0,/,/
Cc1ccc(CCNC(=O)c2ccc(CSCc3ccccc3Cl)o2)cc1,-15,/,1,/,/
COc1cc(C(=O)O/N=C2\C=CC(=O)C=C2C)cc(OC)c1OC,6,1,1,0,50*
O=C(NCCCN1CCN(c2ccccc2)CC1)c1ccc2nc(CCc3ccccc3)oc2c1,-23,/,/,/,/
CC12CN3CC(c4ccccc4)(CN(C1)C3c1ccc(Cl)cc1)C2=O (stereo unspecified),17,/,1,/,/
CN1CCN(S(=O)(=O)c2cc([N+](=O)[O-])ccc2Cl)CC1,1,4,0,28,3
Cc1ccc(-n2ncc(C(=O)Nc3ccc4c(c3)OCO4)c2C2CCN(C(=O)OC(C)(C)C)CC2)c(C)c1,5,/,-1,/,/
COc1cc(NC(=O)c2c(C)nn(-c3ccc(F)cc3)c2-n2cccc2)cc(OC)c1,-1,/,0,/,/
COc1cccc(-c2c(C(=O)N/N=C(\C)c3ccco3)nnn2-c2nonc2N)c1,9,-2,9,-10,9
N/C(=N\OS(=O)(=O)c1ccccc1)c1ccncc1,2,?,-1,96*,0
CCOc1cccc(/C(O)=C2/C(=O)C(=O)N(CCOC)C2c2ccco2)c1 (stereo unspecified),34*,0,0,-26,14
CCc1ccc(NC(=O)C(=O)NNC(=O)c2ccc(OC)cc2)cc1,-14,-5,1,-1,43*
O=S1(=O)CC(N2CCN(c3ncccn3)CC2)CN1Cc1ccc(F)cc1 (stereo unspecified),/,-3,/,-3,/
CCOc1ccccc1N1CCN(Cc2cnc(-c3ccccc3)[nH]2)CC1,-24,2,0,-6,78*
CCN(CC)c1ccc2cc(C(N)=O)c(=O)oc2c1,8,-11,-5,6,11
O=C(NCCCN1CCN(c2cccc(Cl)c2)CC1)C1(S(=O)(=O)c2ccc(Cl)cc2)CC1,-18,0,15,-38,35*
O=C(CSc1ccccc1)N1CCc2c([nH]c3ccccc23)C1c1ccc(Cl)cc1 (stereo unspecified),7,/,3,/,/
CC1(C)CC(=O)c2sc(NS(=O)(=O)c3ccccc3)nc2C1,8,0,0,-10,-6
O=C(NCC1CCCO1)c1cc2c([nH]c3ccccc32)c(-c2cccc(Br)c2)n1 (stereo unspecified),-19,6,-1,-64,34*
SMILES,D2 PAM-1,D2 ag-1,D2 ag-2,D2 PAM-2,D2 antagonist
Cc1nn(C)c(C)c1NC(=S)Nc1ccc(S(=O)(=O)Nc2ncccn2)cc1,1,0,1,-3,31*
COc1ccc(/C=N/NC(=O)C[n+]2ccccc2)c(OC)c1OC,-27,-3,0,-27,35*
COc1ccc(Br)cc1/C=N/NC(=O)CNC(=O)/C=C/c1ccccc1,-26,-2,0,-41,76*
COc1cccc(/C=C/C(=O)Nc2cccc(C(C)=O)c2)c1OC,-19,6,0,-5,-1
CC1CCC(C(C)C)C(OC(=O)C[n+]2cc(-c3ccc(Cl)cc3)n3c2CCCCC3)C1 (stereo unspecified),-5,1,1,-7,33*
Cc1ccc(C(C(=O)NC2CCCCC2)N(CCCN2CCOCC2)C(=O)c2snc(C(N)=O)c2N)cc1 (stereo unspecified),-18,-3,0,-19,49*
O=C(c1n[nH]c2ccccc12)N1CCOCC1,-12,0,1,-5,39*
